# Assay results from the supplement of paper PMC10849652.
# Of roughly 7,900 targets only a part is listed; those with a hit were picked by preference. About 0.6% of all pairs of compound and target were hits. Unmarked numbers belong to inactive results.
# Key:
# Assay in all cases: log2 fold change, soluble protein after heating vs DMSO (PISA); higher = thermal stabilisation; K562 cells, 10 uM, 30 min; active = over 0.2 and 3.5 SD of the protein, either way, in both replicates (recomputed)
# bafetinib = compound: Cc1ccc(NC(=O)c2ccc(CN3CC[C@H](N(C)C)C3)c(C(F)(F)F)c2)cc1Nc1nccc(-c2cncnc2)n1 [bafetinib]
# Summary of the method: (§1)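 Thermal stability values are relative to control samples and come from duplicates. They are expressed as log2 fold changes. For measurement, K562 cells (2×10^6 cells/mL) received 10 μM compound for 30 min, and aliquots were heated for 3 min over 48°C-58°C, pooled, and extracted at 4°C in PBS with 0.5% NP-40. Soluble protein, the supernatant after 21,000xg for 90 min, was quantified by TMTpro 16plex LC-MS/MS with equalised channel sums.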
# [1] = compound: Cc1cccc(CC(=O)N2CCc3c2ccc(-c2cn(C)c4ncnc(N)c24)c3F)n1
# Summary of the method: as §1
# nilotinib = compound: Cc1cn(-c2cc(NC(=O)c3ccc(C)c(Nc4nccc(-c5cccnc5)n4)c3)cc(C(F)(F)F)c2)cn1 [nilotinib]
# Summary of the method: as §1
# [2] = compound: Cc1nc(Nc2n[nH]c3c2CN(C(=O)N[C@H](CN(C)C)c2ccccc2)C3(C)C)c2sccc2n1
# Summary of the method: as §1
# dasatinib = compound: Cc1nc(Nc2ncc(C(=O)Nc3c(C)cccc3Cl)s2)cc(N2CCN(CCO)CC2)n1 [dasatinib]
# Summary of the method: as §1
# [3] = compound: Cc1ncc(-c2ccnc(Nc3ccc(S(C)(=O)=O)cc3)n2)n1C(C)C
# Summary of the method: as §1
# [4] = compound: Cn1cc(-c2ccc3c(c2)CCN3C(=O)Cc2cccc(C(F)(F)F)c2)c2c(N)ncnc21
# Summary of the method: as §1
# [5] = compound: Cn1cc(-c2ccc3nnc(C(F)(F)c4ccc5ncccc5c4)n3n2)cn1
# Summary of the method: as §1
# mubritinib = compound: FC(F)(F)c1ccc(/C=C/c2nc(COc3ccc(CCCCn4ccnn4)cc3)co2)cc1 [mubritinib]
# Summary of the method: as §1
# tipifarnib = compound: Cn1cncc1[C@@](N)(c1ccc(Cl)cc1)c1ccc2c(c1)c(-c1cccc(Cl)c1)cc(=O)n2C [tipifarnib]
# Summary of the method: as §1
# UniProt Q9UK99, sequence (Q9UK99 whole entry, looked up): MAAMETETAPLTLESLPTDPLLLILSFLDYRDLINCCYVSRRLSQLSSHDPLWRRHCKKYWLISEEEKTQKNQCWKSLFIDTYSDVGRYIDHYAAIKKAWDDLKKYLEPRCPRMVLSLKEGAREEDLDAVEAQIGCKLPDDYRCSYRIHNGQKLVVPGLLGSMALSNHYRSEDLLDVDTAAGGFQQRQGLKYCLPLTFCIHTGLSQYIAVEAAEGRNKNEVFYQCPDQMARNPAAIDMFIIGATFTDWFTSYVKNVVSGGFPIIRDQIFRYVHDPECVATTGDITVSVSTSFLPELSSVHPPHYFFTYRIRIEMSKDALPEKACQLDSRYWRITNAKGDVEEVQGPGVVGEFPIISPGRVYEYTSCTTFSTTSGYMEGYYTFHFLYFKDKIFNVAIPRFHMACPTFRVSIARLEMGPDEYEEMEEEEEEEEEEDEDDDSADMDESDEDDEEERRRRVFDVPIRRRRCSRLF
# UniProt Q8IVP5, sequence (Q8IVP5 whole entry, looked up): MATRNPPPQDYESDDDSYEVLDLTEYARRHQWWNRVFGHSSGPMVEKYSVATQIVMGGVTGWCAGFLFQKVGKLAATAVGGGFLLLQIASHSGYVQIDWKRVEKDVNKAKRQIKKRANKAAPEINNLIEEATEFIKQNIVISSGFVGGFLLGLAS
# UniProt Q70Z53, sequence (Q70Z53 whole entry, looked up): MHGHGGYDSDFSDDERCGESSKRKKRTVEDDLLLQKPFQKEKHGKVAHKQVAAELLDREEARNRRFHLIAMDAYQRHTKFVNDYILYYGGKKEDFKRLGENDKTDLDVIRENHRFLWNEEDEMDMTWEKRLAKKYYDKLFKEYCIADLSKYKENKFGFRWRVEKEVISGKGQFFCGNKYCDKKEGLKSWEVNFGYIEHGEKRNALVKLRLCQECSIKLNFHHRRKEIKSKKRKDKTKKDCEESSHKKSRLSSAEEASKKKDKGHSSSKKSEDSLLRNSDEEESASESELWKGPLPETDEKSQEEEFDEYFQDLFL
# UniProt Q9BVP2, sequence (Q9BVP2 whole entry, looked up): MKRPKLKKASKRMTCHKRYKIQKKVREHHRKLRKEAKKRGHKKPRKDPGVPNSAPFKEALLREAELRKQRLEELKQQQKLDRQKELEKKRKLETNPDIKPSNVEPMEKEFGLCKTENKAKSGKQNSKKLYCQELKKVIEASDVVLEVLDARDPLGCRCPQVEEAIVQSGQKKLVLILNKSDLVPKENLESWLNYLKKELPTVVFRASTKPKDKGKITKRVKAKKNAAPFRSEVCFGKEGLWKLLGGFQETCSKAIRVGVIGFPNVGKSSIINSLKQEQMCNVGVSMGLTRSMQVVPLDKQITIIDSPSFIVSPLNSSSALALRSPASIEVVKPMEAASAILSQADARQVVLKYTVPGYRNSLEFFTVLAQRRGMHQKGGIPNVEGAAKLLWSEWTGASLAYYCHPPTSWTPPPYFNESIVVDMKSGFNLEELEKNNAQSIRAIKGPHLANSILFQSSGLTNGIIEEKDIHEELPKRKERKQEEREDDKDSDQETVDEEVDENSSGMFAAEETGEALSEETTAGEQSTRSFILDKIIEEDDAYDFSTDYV
# UniProt O43824, sequence (O43824 whole entry, looked up): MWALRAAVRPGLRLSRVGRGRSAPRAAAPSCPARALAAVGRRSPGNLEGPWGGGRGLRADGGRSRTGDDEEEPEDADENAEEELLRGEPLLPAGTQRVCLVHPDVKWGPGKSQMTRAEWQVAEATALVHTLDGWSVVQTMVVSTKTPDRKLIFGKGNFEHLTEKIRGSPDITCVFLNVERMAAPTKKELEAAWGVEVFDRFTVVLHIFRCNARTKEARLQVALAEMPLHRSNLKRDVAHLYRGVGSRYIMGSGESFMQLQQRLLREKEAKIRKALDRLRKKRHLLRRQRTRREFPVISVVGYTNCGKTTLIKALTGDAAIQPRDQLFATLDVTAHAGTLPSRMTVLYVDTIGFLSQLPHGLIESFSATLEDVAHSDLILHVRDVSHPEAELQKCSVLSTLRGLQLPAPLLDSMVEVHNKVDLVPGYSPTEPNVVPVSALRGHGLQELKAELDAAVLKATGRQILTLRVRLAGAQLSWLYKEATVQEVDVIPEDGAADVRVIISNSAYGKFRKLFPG
# UniProt Q92664, sequence (Q92664 whole entry, looked up): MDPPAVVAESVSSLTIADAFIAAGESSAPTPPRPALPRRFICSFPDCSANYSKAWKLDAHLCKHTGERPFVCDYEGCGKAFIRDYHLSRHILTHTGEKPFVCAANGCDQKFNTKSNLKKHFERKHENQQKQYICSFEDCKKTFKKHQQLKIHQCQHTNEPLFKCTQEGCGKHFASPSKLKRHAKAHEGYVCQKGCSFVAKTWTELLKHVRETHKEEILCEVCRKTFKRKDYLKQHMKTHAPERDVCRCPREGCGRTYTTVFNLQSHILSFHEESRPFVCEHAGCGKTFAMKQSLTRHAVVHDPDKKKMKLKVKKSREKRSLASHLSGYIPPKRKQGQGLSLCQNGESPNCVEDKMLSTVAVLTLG
# UniProt Q53GQ0, sequence (Q53GQ0 whole entry, looked up): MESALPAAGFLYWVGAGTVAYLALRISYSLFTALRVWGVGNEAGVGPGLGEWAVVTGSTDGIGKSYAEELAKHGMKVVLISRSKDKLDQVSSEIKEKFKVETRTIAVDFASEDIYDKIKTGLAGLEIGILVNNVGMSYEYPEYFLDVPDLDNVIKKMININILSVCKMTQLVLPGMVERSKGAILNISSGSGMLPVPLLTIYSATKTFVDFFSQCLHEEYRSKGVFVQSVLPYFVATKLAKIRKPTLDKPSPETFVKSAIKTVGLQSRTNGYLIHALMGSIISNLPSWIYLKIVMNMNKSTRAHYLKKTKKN
# UniProt Q8IVV7, sequence (Q8IVV7 whole entry, looked up): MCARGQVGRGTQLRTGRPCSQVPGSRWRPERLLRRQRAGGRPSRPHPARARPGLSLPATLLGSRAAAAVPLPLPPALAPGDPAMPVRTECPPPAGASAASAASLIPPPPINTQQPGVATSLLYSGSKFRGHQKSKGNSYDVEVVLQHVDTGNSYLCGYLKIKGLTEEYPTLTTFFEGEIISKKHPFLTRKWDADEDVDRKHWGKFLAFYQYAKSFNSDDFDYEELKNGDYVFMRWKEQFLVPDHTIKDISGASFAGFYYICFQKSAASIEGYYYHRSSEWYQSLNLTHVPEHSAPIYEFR
# UniProt Q7Z4Q2, sequence (Q7Z4Q2 whole entry, looked up): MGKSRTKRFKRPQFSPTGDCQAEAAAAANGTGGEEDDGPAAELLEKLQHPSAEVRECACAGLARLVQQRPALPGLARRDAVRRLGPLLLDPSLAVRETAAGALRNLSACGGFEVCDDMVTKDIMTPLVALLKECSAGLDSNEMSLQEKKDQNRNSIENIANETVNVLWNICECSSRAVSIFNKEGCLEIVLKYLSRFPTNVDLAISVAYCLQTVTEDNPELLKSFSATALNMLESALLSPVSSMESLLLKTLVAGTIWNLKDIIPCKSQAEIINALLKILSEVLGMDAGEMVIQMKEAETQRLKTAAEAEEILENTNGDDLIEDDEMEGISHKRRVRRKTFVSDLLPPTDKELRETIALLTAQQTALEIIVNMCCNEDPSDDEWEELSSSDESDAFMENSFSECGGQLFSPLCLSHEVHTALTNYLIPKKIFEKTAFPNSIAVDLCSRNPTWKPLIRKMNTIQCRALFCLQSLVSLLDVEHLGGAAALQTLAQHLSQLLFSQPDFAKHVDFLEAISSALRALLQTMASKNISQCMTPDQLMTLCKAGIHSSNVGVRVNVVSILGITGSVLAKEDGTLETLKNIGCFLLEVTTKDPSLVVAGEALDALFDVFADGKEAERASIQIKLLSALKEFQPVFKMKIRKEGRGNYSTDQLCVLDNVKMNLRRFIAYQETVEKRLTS
# UniProt Q86UL3, sequence (Q86UL3 whole entry, looked up): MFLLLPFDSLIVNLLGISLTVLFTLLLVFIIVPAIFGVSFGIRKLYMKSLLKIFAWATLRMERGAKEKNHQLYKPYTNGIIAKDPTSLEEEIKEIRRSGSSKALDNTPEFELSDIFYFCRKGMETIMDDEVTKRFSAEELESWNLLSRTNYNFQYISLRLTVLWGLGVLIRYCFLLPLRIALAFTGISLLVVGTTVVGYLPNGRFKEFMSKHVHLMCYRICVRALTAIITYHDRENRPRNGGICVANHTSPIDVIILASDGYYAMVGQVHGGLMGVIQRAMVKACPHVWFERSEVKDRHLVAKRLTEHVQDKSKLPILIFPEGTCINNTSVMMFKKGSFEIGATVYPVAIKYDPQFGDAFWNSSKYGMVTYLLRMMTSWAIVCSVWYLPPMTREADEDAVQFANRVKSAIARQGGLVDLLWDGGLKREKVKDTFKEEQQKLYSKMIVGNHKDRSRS
# UniProt P09211, sequence (P09211 whole entry, looked up): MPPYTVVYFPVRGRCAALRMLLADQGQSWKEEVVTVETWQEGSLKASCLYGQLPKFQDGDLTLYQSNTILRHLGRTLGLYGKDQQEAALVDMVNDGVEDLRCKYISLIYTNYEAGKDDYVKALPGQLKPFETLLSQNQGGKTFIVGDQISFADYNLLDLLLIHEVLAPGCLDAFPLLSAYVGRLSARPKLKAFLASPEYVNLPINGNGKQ
# UniProt P15260, sequence (P15260 whole entry, looked up): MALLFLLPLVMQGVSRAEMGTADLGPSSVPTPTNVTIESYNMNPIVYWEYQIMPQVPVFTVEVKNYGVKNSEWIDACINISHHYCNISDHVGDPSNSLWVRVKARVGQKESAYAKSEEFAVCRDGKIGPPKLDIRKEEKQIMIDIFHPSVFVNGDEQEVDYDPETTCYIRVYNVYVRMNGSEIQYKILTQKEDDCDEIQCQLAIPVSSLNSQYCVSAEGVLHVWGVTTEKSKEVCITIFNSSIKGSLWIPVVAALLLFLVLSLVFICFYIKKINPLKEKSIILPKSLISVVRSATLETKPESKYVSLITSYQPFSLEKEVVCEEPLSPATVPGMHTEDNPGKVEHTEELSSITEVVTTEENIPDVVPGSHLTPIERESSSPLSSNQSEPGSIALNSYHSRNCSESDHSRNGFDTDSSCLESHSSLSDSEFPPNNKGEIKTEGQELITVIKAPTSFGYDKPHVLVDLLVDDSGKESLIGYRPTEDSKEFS
Target,log2 fold change (bafetinib),log2 fold change [1],log2 fold change (nilotinib),log2 fold change [2],log2 fold change (dasatinib),log2 fold change [3],log2 fold change [4],log2 fold change [5],log2 fold change (mubritinib),log2 fold change (tipifarnib)
GTPBP6 (UniProt O43824),-0.706 (active),-0.072,0.13,0.069,0.028,-0.042,0.057,0.042,0.058,
GALC (UniProt P54803),-0.507 (active),0.084,0.008,0.045,0.096,0.01,0.004,0.065,-0.005,0.126
FKBP3 (UniProt Q00688),0.014,-0.03,0.028,0.041,-0.003,0.029,-0.006,0.021,0.017,-0.01
HDGFL2 (UniProt Q7Z4V5),-0.017,-0.013,-0.007,-0.061,0.035,-0.029,-0.018,-0.048,0.098,0.032
GLA (UniProt P06280),-0.529 (active),-0.051,0.021,-0.007,-0.039,-0.04,0.005,0.03,0.035,0.064
GID4 (UniProt Q8IVV7),-0.059,-0.058,-0.051,0.003,-0.086,0.038,-0.042,-0.032,-0.029,0.116
HIST2H2BF isoform 2 (UniProt Q5QNW6),0.211,-0.189,-0.044,-0.006,0.147,0.012,-0.358,-0.098,-0.173,-0.018
GSTO1 (UniProt P78417),0.021,0.148,-0.009,-0.021,-0.007,-0.009,0.019,-0.004,0.018,-0.014
GTF3A (UniProt Q92664),-0.113,-0.026,0.042,-0.219,-0.137,-0.031,0.023,,0.06,-0.12
FBXO3 (UniProt Q9UK99),-0.052,0.06,-0.031,-0.024,-0.054,-0.006,0.041,-0.035,0.055,-0.007
GSTP1 (UniProt P09211),-0.061,-0.021,-0.018,-0.017,-0.014,0.007,0.032,0.038,0.038,-0.007
GALNT4 (UniProt Q8N4A0),-0.042,-0.042,-0.049,0.006,-0.021,0.042,0.079,-0.005,0.035,0.038
FHOD1 (UniProt Q9Y613),-0.187,-0.005,-0.089,-0.109,0.044,-0.043,-0.238,-0.089,-0.218,0.041
GSK3B isoform 2 (UniProt P49841),-0.003,0.055,-0.04,0.094,-0.115,0.124,0.055,-0.013,-0.008,-0.024
HEATR3 (UniProt Q7Z4Q2),0.058,0.389 (active),-0.045,-0.088,-0.073,-0.073,-0.008,0.138,-0.079,-0.011
FAT1 (UniProt Q14517),-0.061,0.044,0.013,0,0.046,-0.064,0.009,-0.052,0.057,0.077
GATD1 (UniProt Q8NB37),0.008,-0.021,0.059,-0.016,-0.011,0.119,0.046,0.015,0.035,0.029

Target,log2 fold change (bafetinib),log2 fold change [1],log2 fold change (nilotinib),log2 fold change [2],log2 fold change (dasatinib),log2 fold change [3],log2 fold change [4],log2 fold change [5],log2 fold change (mubritinib),log2 fold change (tipifarnib)
H2AFX (UniProt P16104),0.103,-0.198,-0.041,-0.025,0.283,-0.012,-0.439,-0.146,-0.111,0.074
IFNGR1 (UniProt P15260),-0.262,-0.027,0.075,-0.015,0.154,-0.126,0.123,-0.123,0.299,0.119
HNRNPK isoform 2 (UniProt P61978),-0.03,0.007,-0.084,-0.206,-0.072,-0.136,0.031,0.017,-0.024,0.007
HSD17B12 (UniProt Q53GQ0),0.067,-0.039,0.184,-0.039,-0.095,0.002,0.092,-0.02,-0.018,0.089
GPAT4 (UniProt Q86UL3),-0.138,-0.028,-0.047,0.049,-0.024,-0.009,0.093,-0.018,-0.008,-0.069
FRA10AC1 isoform 3 (UniProt Q70Z53),-0.087,0.018,-0.034,-0.039,-0.051,0.085,-0.076,,0.011,-0.055
HNRNPUL2 (UniProt Q1KMD3),0,-0.083,-0.001,0.033,0.098,0.097,-0.147,-0.035,-0.137,0.03
FIBP (UniProt O43427),-0.096,-0.093,,,-0.201,,0.118,-0.06,0.134,-0.029
FAT2 (UniProt Q9NYQ8),0.076,-0.005,,,0.006,,0.167,0.002,0.354,0.008
"HBZ, A0A494C057",-0.015,,0.171,-0.035,,0.127,,,-0.08,
IGF2 isoform 3 (UniProt P01344),,,,,0.019,,,,,
GBA2 (UniProt Q9HCG7),0.045,,-0.057,-0.061,-0.144,0.007,0.138,,0.234,0.091
H3-3A (UniProt P84243),-0.046,,-0.038,-0.123,-0.133,-0.067,0.08,,0.236,-0.261
GNL3 (UniProt Q9BVP2),-0.038,-0.078,-0.007,0.011,-0.031,0.056,0.069,,0.134,
HSPA2 (UniProt P54652),-0.08,,0.024,0.031,,-0.013,,0.003,-0.067,
FUNDC1 (UniProt Q8IVP5),-0.169,,,,,,,,0.066,0
HNRNPK isoform 3 (UniProt P61978),0.003,-0.18,-0.115,-0.022,0.021,0.143,,-0.002,-0.101,
